This is an account of results in PubChem BioAssay (NCI).

Some test systems named below: NCI-H23 lung; NCI-H226 lung; NCI-H322M lung; HOP-62 NSCLC; NCI-H460 lung; HOP-92 NSCLC; NCI-H522 lung; A549/ATCC NSCLC; 786-0 renal; COLO 205 colon; K-562 leukemia; MALME-3M melanoma; MDA-MB-231 breast; RXF 393 renal; SF-268 CNS; SF-295 CNS; SF-539 CNS; UACC-257 melanoma; M14 melanoma; DU-145 prostate.
Common to all, as to assay: NCI-60 one-dose screen, 48 h (100 = growth as untreated, 0 = no growth, -100 = all killed)
What all share (conditions): 10 µM unless noted

The panel holds about 83,000 compounds, 20% with a hit somewhere; the sample as a whole holds those more often.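 Growth was measured after 48 h exposure to one concentration of compound in 96-well plates. Values under 10 count as active.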 Values without a mark were called inactive. The source made the active and inactive calls.

As for `O=C1C=CC(=O)N1CO`, the growth is 124% in the assay with NCI-H23 lung; 113% with NCI-H226 lung; 117% with NCI-H322M lung; 115% with HOP-62 NSCLC; 123% with NCI-H460 lung; 120% with HOP-92 NSCLC. In addition, the growth was 103% in the assay on NCI-H522 lung; 109% with A549/ATCC NSCLC; 113% in the assay with 786-0 renal; 149% with COLO 205 colon; -29.9% (active) with K-562 leukemia; 130% in the assay with MALME-3M melanoma. The growth in the assay with MDA-MB-231 breast is 109%; with RXF 393 renal it was 168%; in the assay on SF-268 CNS, 111%; in the assay on SF-295 CNS, 131%; in the assay with SF-539 CNS it was 111%; with UACC-257 melanoma, 109%. In the assay on M14 melanoma, the growth is 109%.
Take `O=C(CSc1ccc(Cl)cc1)Nc1ccc(-c2nc3ccccc3s2)c(Cl)c1`: the growth with NCI-H23 lung was 20.9%; in the assay with NCI-H226 lung it was 77.4%; with NCI-H322M lung, 87.7%; in the assay on HOP-62 NSCLC, 75.3%; with NCI-H460 lung, 41.5%; with HOP-92 NSCLC, 6.61% (active). Moreover, the growth in the assay with NCI-H522 lung was 28.2%; with A549/ATCC NSCLC, 48.8%; in the assay on 786-0 renal it was 48.9%; with COLO 205 colon, 76.2%; in the assay with K-562 leukemia it was 34.3%; in the assay on MALME-3M melanoma, 108%. Moreover, the growth in the assay with MDA-MB-231 breast is 93.8%; in the assay with RXF 393 renal, 78.7%; in the assay on SF-295 CNS, 22.3%; in the assay with SF-539 CNS, 93.1%; in the assay on UACC-257 melanoma, 84.5%; in the assay on M14 melanoma, 75.4%.
In the case of `COc1cc(/C=C/C(=O)c2c(C)nc3ccccc3c2C)ccc1OCCCOc1cc2c(cc1OC)C(=O)N1CCC[C@H]1C=N2`, the growth is -19.5% (active) in the assay with NCI-H23 lung; -4.56% (active) in the assay with NCI-H226 lung; -58.6% (active) in the assay on NCI-H322M lung; -6.66% (active) with HOP-62 NSCLC; -61% (active) in the assay with NCI-H460 lung; -45.1% (active) with HOP-92 NSCLC. Besides, the growth is -56.9% (active) in the assay with NCI-H522 lung; 2.42% (active) in the assay with A549/ATCC NSCLC; -47.9% (active) with 786-0 renal; -85.9% (active) in the assay on COLO 205 colon; -10.8% (active) with K-562 leukemia; -37.2% (active) in the assay with MALME-3M melanoma. In addition, the growth is -35.6% (active) in the assay on MDA-MB-231 breast; -83.7% (active) with RXF 393 renal; -47.9% (active) with SF-268 CNS; -47.6% (active) with SF-295 CNS; -87% (active) with SF-539 CNS; -1.91% (active) in the assay on UACC-257 melanoma. The growth in the assay with M14 melanoma was -45.2% (active).
For the molecule `CCCCOc1ncnc2nc[nH]c12`, the growth in the assay with NCI-H23 lung is 100%; in the assay on NCI-H226 lung, 94.2%; with NCI-H322M lung it was 101%; in the assay on HOP-62 NSCLC, 96.1%; in the assay on NCI-H460 lung, 113%; with HOP-92 NSCLC, 101%. The growth is 100% with NCI-H522 lung; 99.3% in the assay with A549/ATCC NSCLC; 97.1% with 786-0 renal; 110% with COLO 205 colon; 95.4% with K-562 leukemia; 103% in the assay with MALME-3M melanoma. For the same molecule, the growth with MDA-MB-231 breast is 115%; with RXF 393 renal, 97.7%; in the assay with SF-295 CNS, 110%; in the assay on SF-539 CNS, 102%; in the assay on UACC-257 melanoma, 101%; in the assay on M14 melanoma, 106%.
Consider `COc1ccc(Br)c2ccccc12`, for which the growth in the assay with NCI-H23 lung is 109%; with NCI-H226 lung, 106%; in the assay with NCI-H322M lung, 117%; in the assay with HOP-62 NSCLC, 103%; in the assay with NCI-H460 lung it was 114%; in the assay on HOP-92 NSCLC, 93.9%. Further, the growth with NCI-H522 lung is 97.9%; in the assay on A549/ATCC NSCLC it was 104%; in the assay with 786-0 renal, 115%; in the assay with COLO 205 colon, 120%; in the assay with K-562 leukemia, 94.3%; in the assay on MALME-3M melanoma it was 121%. The growth is 123% with MDA-MB-231 breast; 109% with RXF 393 renal; 108% in the assay with SF-268 CNS; 110% in the assay with SF-295 CNS; 109% in the assay with SF-539 CNS; 100% with UACC-257 melanoma. The growth in the assay with M14 melanoma is 101%.
Regarding `COc1ccc(CCN2COc3c([C@@H](C)CCC=C(C)C)ccc(C)c3C2)cc1OC`, the growth with NCI-H23 lung is 39.1%; with NCI-H226 lung it was 82.3%; in the assay on NCI-H322M lung, 88.2%; in the assay on HOP-62 NSCLC, 73.4%; with NCI-H460 lung, 34.5%; in the assay on HOP-92 NSCLC, -1.29% (active). Moreover, the growth with NCI-H522 lung is 64.7%; in the assay on A549/ATCC NSCLC, 74.3%; in the assay on 786-0 renal it was 52.4%; in the assay on COLO 205 colon, -92.9% (active); in the assay on K-562 leukemia, 13.1%; with MALME-3M melanoma, 48%. In addition, the growth with MDA-MB-231 breast was 57%; with RXF 393 renal it was 63.9%; with SF-295 CNS it was 43.1%; in the assay on SF-539 CNS, 80.5%; in the assay on UACC-257 melanoma it was 48.1%; with M14 melanoma, 11.5%.
Turning to `Cc1ccc(O)c(Cc2ccccc2)c1`, the growth in the assay on NCI-H23 lung was 101%; in the assay with NCI-H226 lung it was 106%; in the assay on NCI-H322M lung, 112%; in the assay on HOP-62 NSCLC, 96.2%; in the assay with NCI-H460 lung it was 99%; in the assay on HOP-92 NSCLC, 52.7%. In addition, the growth in the assay on NCI-H522 lung is 93.5%; in the assay with A549/ATCC NSCLC, 101%; in the assay with 786-0 renal it was 107%; in the assay with COLO 205 colon it was 111%; with DU-145 prostate, 108%; with MALME-3M melanoma it was 143%. Moreover, the growth in the assay with MDA-MB-231 breast was 96.7%; in the assay on RXF 393 renal it was 103%; with SF-268 CNS it was 99.6%; in the assay on SF-539 CNS it was 100%; in the assay on UACC-257 melanoma, 93.7%; in the assay on M14 melanoma it was 101%.
`COC(=O)c1ccc(NC(N)=NCCC(C)(C)c2ccc(C(F)(F)F)cc2)nc1`: the growth was 17.5% in the assay with NCI-H23 lung; 37.4% in the assay on NCI-H226 lung; 74.5% in the assay with NCI-H322M lung; 63.7% in the assay on HOP-62 NSCLC; 31.6% with NCI-H460 lung; 39% in the assay on HOP-92 NSCLC. The growth in the assay with NCI-H522 lung is 39%; in the assay on A549/ATCC NSCLC, 54.2%; in the assay on 786-0 renal, 56.9%; in the assay with COLO 205 colon it was -71.2% (active); with K-562 leukemia it was 1.24% (active); in the assay on MALME-3M melanoma, -30.9% (active). Also, the growth in the assay on MDA-MB-231 breast was 42.7%; with RXF 393 renal, 58.7%; in the assay with SF-295 CNS, 29.5%; with SF-539 CNS, 79.3%; in the assay on UACC-257 melanoma, 38.8%; in the assay on M14 melanoma, -40% (active).
`O=C(Nc1ccc2ncnc(Nc3ccc(F)c(Cl)c3)c2c1)c1cccs1`: the growth in the assay on NCI-H23 lung was 81.6%; in the assay on NCI-H226 lung, 58.1%; in the assay with NCI-H322M lung, 19.3%; with HOP-62 NSCLC, 72.7%; in the assay with NCI-H460 lung it was 39.6%; in the assay on HOP-92 NSCLC, 38%. For the same molecule, the growth with NCI-H522 lung is 31.4%; with A549/ATCC NSCLC, 43.3%; with 786-0 renal, 14.8%; with COLO 205 colon it was 106%; in the assay on K-562 leukemia, 49.9%; in the assay on MALME-3M melanoma, 66.4%. The growth is 43.4% in the assay on MDA-MB-231 breast; -3.16% (active) with RXF 393 renal; 46.4% with SF-295 CNS; 63.5% with SF-539 CNS; 101% with UACC-257 melanoma; 65% in the assay with M14 melanoma.
